Screening results deposited in PubChem by several laboratories.
AHR activator – human AHR activation | P35869 | AHR-responsive luciferase reporter cells, luminescence | activation, % at 5 µM | actives 2.5% (n = 320,000) | AID 2796; in the data active = activation above about 47%
SENP8 block-1 – inhibitors of human SENP8 protease. recombinant SENP8, Nedd8 substrate fluorescence. AID 602440. Q96LD8. actives 0.64% (n = 360,000). inhibition, % at 20 µM; in the data active = inhibition mostly above about 40%, no sharp cut-off; inactive = mostly below about 27%
Target sequence (Q96LD8 whole entry, looked up): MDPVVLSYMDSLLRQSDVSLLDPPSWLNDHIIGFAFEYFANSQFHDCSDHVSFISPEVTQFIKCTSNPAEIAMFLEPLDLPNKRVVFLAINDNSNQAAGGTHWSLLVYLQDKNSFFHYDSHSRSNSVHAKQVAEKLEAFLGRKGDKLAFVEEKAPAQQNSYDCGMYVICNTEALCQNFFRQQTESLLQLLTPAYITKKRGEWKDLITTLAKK
EBI2 antag – antagonists of human EBI2 receptor. P32249. EBI2 beta-arrestin recruitment, luminescence, 7a,25-OHC stimulated. inhibition, % at 5 µM. actives 0.81% (n = 360,000). AID 651636; in the data active = inhibition above about 38%;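 note: enzyme fragment complementation signal reports receptor beta-arrestin coupling in cells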
SENP8 block-2 – blocks the human protease SENP8 | purified SENP8, Z-RLRGG-aminoluciferin cleavage, luminescence | actives 1.2% (n = 330,000) | Q96LD8 | inhibition, % at 10 µM; in the data active = inhibition above about 50%
SENP7 inh – SENP7 protease inhibition. Q9BQF6. recombinant SENP7, Z-RLRGG-aminoluciferin luminescence, 40 min. inhibition, % at 5 µM. actives 1.5% (n = 330,000). AID 434973;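 active = inhibition above about 50% at the single test dose, limit read from the data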
SENP6 inh – SENP6 protease inhibition. Recombinant SENP6 catalytic domain, aminoluciferin luminescence. actives 1.8% (n = 330,000). inhibition, % at 10 µM. Q9GZR1;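 active = inhibition above about 50% at the single tested dose, limit read from the data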
SENP8 conf – human SENP8 inhibition, confirmed. shares compounds with SENP7 inh. Recombinant SENP8, Z-RLRGG-aminoluciferin luminescence, 60 min. inhibition, % at 12.5 µM. actives 40% (n = 6,200). AID 488912;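 active = mean inhibition across replicates above about 50%, limit read from the data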
SENP6 conf – human SENP6 inhibition, confirmed; shares compounds with SENP7 inh; recombinant SENP6, Z-RLRGG-aminoluciferin luminescence; inhibition, % at 12.5 µM; actives 58% (n = 6,200)
SENP7 conf – human SENP7 inhibition, confirmed; shares compounds with SENP7 inh; recombinant SENP7, Z-RLRGG-aminoluciferin luminescence, 40 min; inhibition, % at 12.5 µM; actives 69% (n = 6,200)
Casp3 SENP sel – caspase-3 inhibition (SENP selectivity assay). purified caspase-3, Z-DEVD-aminoluciferin luminescence, 60 min. shares compounds with SENP7 inh. inhibition, % at 12.5 µM. actives 60% (n = 6,200);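 active = mean inhibition above about 50%, limit read from the data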
Target sequence (P42574 28-227 limits assumed): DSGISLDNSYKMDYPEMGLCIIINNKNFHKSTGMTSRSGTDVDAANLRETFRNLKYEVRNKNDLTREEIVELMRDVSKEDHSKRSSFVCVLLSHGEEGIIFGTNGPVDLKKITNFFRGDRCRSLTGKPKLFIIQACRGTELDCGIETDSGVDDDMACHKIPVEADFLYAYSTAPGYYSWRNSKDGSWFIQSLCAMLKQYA
Luc interf – luminescence interference (SENP counter-screen); shares compounds with SENP7 inh; Pre-incubated SENP8/Z-RLRGG-aminoluciferin, luciferase luminescence interference; inhibition, % at 12.5 µM; actives 39% (n = 6,200);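 active = mean inhibition above about 50% when retested at one dose, limit read from the data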
Hits are given with their value; . = inactive; / = no result shown. The list is not random: actives were taken first. Their share in the collection is about 5%.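 Rule for the calls, unless noted: active = mean inhibition above about 50% in the one-dose retest (limit read from the data); inactive = the rest.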

SMILES	AHR activator	SENP8 block-1	EBI2 antag	SENP8 block-2	SENP7 inh	SENP6 inh	SENP8 conf	SENP6 conf	SENP7 conf	Casp3 SENP sel	Luc interf
CC(O)CC(=O)NOCc1ccccc1 (configuration not stated)	/	.	.	/	.	/	/	/	/	/	/
COCCN(CC1CCCN(C2Cc3ccccc3C2)C1)C(=O)CSC (configuration not stated)	.	.	.	.	.	.	/	/	/	/	/
Cc1ccc(C(=O)Cn2c(C(=O)OCCO)cc3ccccc32)cc1	/	.	.	.	.	.	/	/	/	/	/
CCCCCNC(=O)C(c1ccc(-c2ccccc2)cc1)n1c(=O)c(-c2cc3ccccc3[nH]2)nc2ccccc21 (configuration not stated)	/	.	.	/	/	/	/	/	/	/	/
COc1ccc2sc(NC(=O)c3ccco3)nc2c1	.	.	.	87	.	90	87	90	97	91	86
CC(=O)Nc1ccc2oc(-c3ccccc3Br)nc2c1	.	.	.	58	59	84	81	76	90	68	65
CCOc1cc(/C=C2\SC(=S)N(Nc3ccccc3)C2=O)ccc1O	.	.	.	.	.	85.0	60.1	68.8	80.9	.	55.2
CC(=O)c1csc(Nc2ccccc2Cl)n1	.	.	.	.	54	.	.	.	70	63	.
O=C(O)c1ccc(/C=N/Nc2ccc(Cl)nn2)cc1	.	.	.	65	76	72	.	.	.	81	.
COc1cc(NC(=O)c2cccc(Br)c2)nc(OC)n1	.	.	.	.	.	54	.	.	68	.	.
CC(=O)Nc1cc2cc(NS(=O)(=O)c3ccc(C)cc3)ccc2oc1=O	.	.	.	.	.	.	/	/	/	/	/
Clc1cc(Cl)c2nc(N3CCCCC3)sc2c1	.	.	.	.	.	67	.	.	.	.	.
CC1(C)C2CCC(C2)C1C/C=N/NC(N)=S (configuration not stated)	.	.	.	.	.	.	/	/	/	/	/
COc1cccc(Oc2c(C)oc3c(CN4CCCC4)c(O)ccc3c2=O)c1	.	.	.	.	.	.	/	/	/	/	/
Cc1nc2ccccc2nc1OCc1ccc([N+](=O)[O-])cc1	.	.	.	.	.	.	/	/	/	/	/
O=C(O)c1ccc2c(c1)C1C=CCC1C(c1ccncc1)N2 (configuration not stated)	.	.	.	.	.	.	/	/	/	/	/
O=[N+]([O-])c1ccc(S(=O)(=O)NCCc2cn3ccccc3n2)cc1	.	.	.	.	.	.	/	/	/	/	/
CC(C)CC1NC(=O)c2ccc(Cl)cc2-n2c1nc1ccc(Cl)cc1c2=O (configuration not stated)	.	/	/	.	.	.	/	/	/	/	/
COc1ccc(NC(=O)COC(=O)c2c(NC(C)=O)sc(C)c2C)cc1	/	.	.	/	/	/	/	/	/	/	/
Brc1ccccc1-c1nc2c3ccccc3ncn2n1	66	.	.	77	.	91	.	.	68	.	56
O=C(COc1ccccc1Cl)Nc1ccc(Cl)cn1	.	.	.	.	.	73.6	.	60.8	86.1	59.7	.
CC(C)(C)c1ccc2c(c1)C(=O)c1ccccc1C2=O	.	.	.	66	96	96	.	59	82	.	.
CCOn1c(=O)c[n+]([O-])c2ccccc21	.	.	.	.	.	.	/	/	/	/	/
O=C(O/N=C1\CCS(=O)(=O)c2sccc21)c1ccc(F)cc1	.	.	.	.	.	.	/	/	/	/	/
CC(Sc1nnc(C2CC2)n1C1CC1)C(=O)c1ccc(Br)cc1 (configuration not stated)	/	.	.	.	.	.	/	/	/	/	/
SMILES	AHR activator	SENP8 block-1	EBI2 antag	SENP8 block-2	SENP7 inh	SENP6 inh	SENP8 conf	SENP6 conf	SENP7 conf	Casp3 SENP sel	Luc interf
CCCc1ccc(OCc2ccc(C(=O)O)o2)c(OC)c1	.	.	.	69	54	75	74	73	92	.	83
CCNC(=O)C12CCC(C)(c3nc4cc(C)c(C)cc4nc31)C2(C)C (configuration not stated)	.	.	.	.	.	.	/	/	/	/	/
Cc1ccc(CN2CCN(/N=C/c3sccc3C)CC2)c(C)c1	.	.	.	.	.	.	/	/	/	/	/
Cc1nc2oc3ccccc3c(=O)c2c(=O)n1Cc1ccccc1	.	.	.	.	.	.	/	/	/	/	/
CCOC(=O)c1c(N)sc(C(=O)Nc2ccc3c(c2)OCO3)c1C	.	.	.	92	98	97	.	98	103	96	96
O=C(Oc1ccc2ccccc2c1Br)N1CCCCCC1	.	.	.	78	82	90	87	91	96	72	.
Cc1ccsc1/C=N/n1cnc2sc(C)c(C)c2c1=O	.	.	.	.	.	70	.	.	.	.	.
O=C1/C(=C/c2ccncc2)SC(=S)N1Nc1ccccc1	.	.	.	.	.	.	/	/	/	/	/
CCn1ncc(CN2CCC(Oc3cc(C(=O)NC4CC4)ccc3OC)CC2)c1C	/	.	.	.	.	.	/	/	/	/	/
COc1ncccc1-c1nnn(-c2ccc(C)cc2)n1	.	.	.	70	80	78	78	81	96	82	79
COC(=O)c1oc2ccc(Cl)cc2c1N	.	.	.	.	.	53	.	.	69	58	.
O=C(O)c1ccc(/C=N/Nc2ccc(F)cc2F)cc1	.	.	.	96	99	101	99	100	103	98	99
CCOc1ccc(C(=O)NCc2ccccc2)cc1Br	.	.	.	.	.	.	/	/	/	/	/
C[C@H]1CN(c2ccc(Br)cc2)C(=O)[C@@H]1CC(=O)Nc1ccccc1	/	.	.	/	/	/	/	/	/	/	/
Cc1nc(C)c(-c2csc(Nc3ccc(C(=O)O)c(O)c3)n2)s1	/	.	.	.	.	.	/	/	/	/	/
COc1cc(/C=N/Nc2cccc3cccnc23)cc(OC)c1O	.	.	.	.	.	.	/	/	/	/	/
CC(C)c1ccc(-c2csc(NC(=O)c3cccs3)c2C(=O)O)cc1	.	.	.	91	.	96	.	98	90	84	84
Cc1cc(N2CCCCC2)n2ncc(-c3ccccc3)c2n1	.	.	.	.	53	50	.	.	75	.	.
N/C(=N\OC(=O)c1ccc2ccccc2c1)c1ccccc1Cl	.	.	.	67.6	78.5	73.0	82.5	81.2	94.1	70.6	82.9
